Bfl-1 A1 inh = caspase 3/7 activation in MEF A1-2A-BIM cells, primary screen, A1 inhibitor project, cell-based, luminescence, HTS | caspase activation, % (concentration not given with the values) | 0.066% of 330,000 active | Caspase-Glo 3/7 luminescence, 3 h; percent of clofoctol response, vehicle zero;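 active = over half of replicate activation scores above 10%, or exactly half above 10 with the replicate mean above 10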
VLA-4 inh = inhibition in human VLA-4 binding assay, primary screen, VLA-4 allosteric modulator project, MLPCN library, flow cytometry, VLA-4 expressing cells | Integrin alpha-4 (Homo sapiens), P13612 | ligand binding flow cytometry | inhibition, % (about 7 µM as worked out from the volumes in the protocol) | 0.2% of 330,000 active; in the data active = inhibition above about 50%
Efflux pump inh = inhibitors of Candida efflux pumps in yeast, primary screen, S. cerevisiae, Nile Red, multiplex; S. cerevisiae Candida pump triplex; inhibition, % at 10 µM; AID 485275, 2010; 0.44% of 330,000 active;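 active = plate passing quality check with inhibition over a set limit, or well fluorescence over plate mean plus 4 SD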;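 also: Nile Red retained in pooled yeast measured as flow cytometry median fluorescence; 0% = buffer negative control and 100% = Enniatin B positive control; higher means more Nile Red kept so more efflux inhibition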
ALR H2O2 inh = inhibitors of human ALR sulfhydryl oxidase, primary screen, biochemical, H2O2 detection, HRP-luminol luminescence, single point. FAD-linked sulfhydryl oxidase ALR (Homo sapiens), P55789. purified ALR, DTT oxidation. inhibition, % (test concentration not listed). 3.8% of 290,000 active. AID 485317, 2010;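 active = mean replicate inhibition above about 79%, with every replicate also reaching it, limit read from the data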
Mot1-301 SUMO = yeast Mot1-301 growth rescue at high temperature, primary screen, SUMOylation pathway inhibitor project, S. cerevisiae, ATP luminescence, 38.5C; 1% of 320,000 active; AID 2716, 2010; growth rescue, % at 18.8 µM; S. cerevisiae Mot1-301 growth rescue; percent above DMSO median, 100 means doubled;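 active = every valid replicate shows activation above 250% relative to neutral control wells; inactive = the rest, any valid replicate at or below 250%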;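 also: OY570 slx delta 5 strain wells were the positive control but not used for scaling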
AHR act = AHR activators, primary screen, cell-based, luminescence, luciferase reporter, human; Aryl hydrocarbon receptor (Homo sapiens), P35869; activation, % at 5 µM; AHR-responsive luciferase reporter cells; 2.5% of 320,000 active; in the data active = activation above about 47%;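 also: 0% = vehicle wells and 100% = reference agonist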
Target sequence (P35869 whole entry, looked up): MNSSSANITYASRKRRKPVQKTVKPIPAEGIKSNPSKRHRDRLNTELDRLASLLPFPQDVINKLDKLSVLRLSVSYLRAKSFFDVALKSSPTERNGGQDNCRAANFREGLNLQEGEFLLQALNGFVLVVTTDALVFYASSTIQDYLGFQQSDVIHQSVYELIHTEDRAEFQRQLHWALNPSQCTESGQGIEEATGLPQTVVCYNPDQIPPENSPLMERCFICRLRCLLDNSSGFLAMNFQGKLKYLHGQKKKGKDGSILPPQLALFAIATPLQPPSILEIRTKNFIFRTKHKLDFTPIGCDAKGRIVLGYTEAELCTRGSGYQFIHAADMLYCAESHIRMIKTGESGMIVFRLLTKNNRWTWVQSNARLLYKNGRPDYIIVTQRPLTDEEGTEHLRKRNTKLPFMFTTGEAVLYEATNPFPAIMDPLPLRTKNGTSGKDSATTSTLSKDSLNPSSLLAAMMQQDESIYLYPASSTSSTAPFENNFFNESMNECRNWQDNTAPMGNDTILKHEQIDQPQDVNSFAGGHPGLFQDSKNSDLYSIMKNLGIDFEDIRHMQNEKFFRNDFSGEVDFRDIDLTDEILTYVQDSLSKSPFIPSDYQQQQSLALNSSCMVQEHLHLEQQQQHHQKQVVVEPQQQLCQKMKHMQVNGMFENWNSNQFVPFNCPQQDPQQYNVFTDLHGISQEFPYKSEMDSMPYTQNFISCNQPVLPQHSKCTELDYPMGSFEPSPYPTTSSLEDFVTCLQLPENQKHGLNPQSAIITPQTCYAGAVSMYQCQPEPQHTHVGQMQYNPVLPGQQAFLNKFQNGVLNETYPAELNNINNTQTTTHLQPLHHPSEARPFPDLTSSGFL
* hit, by the source's call; x = no result given; + = active, no number. An excerpt weighted towards active compounds, which were near 7.2% of everything screened.

SMILES	Bfl-1 A1 inh	VLA-4 inh	Efflux pump inh	ALR H2O2 inh	Mot1-301 SUMO	AHR act
Cc1cc2nn(-c3ccccc3)nc2cc1NC(=O)c1cccs1	0.7	-15.3	0.0	-4.5	24.9	68.4*
Cc1ccccc1N(C(=O)c1snc(C(N)=O)c1N)C(C(=O)NCC1CCCO1)c1ccc(F)cc1 (stereo not given)	-0.5	3.6	0.5	-3.5	-14.5	0.8
O=C(O)c1csc(-c2ccc(Cl)cc2)n1	-0.9	-1.0	-0.1	29.9	-2.1	2.1
COC(=O)c1ccc(C2NC(=O)c3c(sc(C)c3C)N2)cc1 (stereo not given)	-0.9	-6.5	0.1	x	-4.4	17.9
Cc1cccc(CS(=O)(=O)c2ncc(Cl)c(C(=O)Nc3nnc(C(C)C)s3)n2)c1	8.1*	14.5	0.0	10.6	-8.1	0.4
CC(C)(C)c1ccc2c(c1)C(=O)c1ccccc1C2=O	-9.2	-12.5	0.1	11.0	72.3	45.8
CCOC(=O)C1=C(c2ccccc2)N=C2SCC(=O)N2C1c1ccc2c(c1)OCO2 (stereo not given)	0.1	2.8	0.0	-3.0	-17.7	0.6
Cc1ccc(C2=NN(CC(=O)NCCN(C)C)C(=O)CC2)cc1	0.8	5.5	0.0	-8.4	-7.7	3.6
COc1ccccc1CN1C(=O)c2ccccc2C1C(=O)NC1CCC(C)CC1 (stereo not given)	1.3	-12.6	0.2	82.0*	1.2	0.6
Cc1ccc(NC2CCCN(C(=O)c3ccc(C)c(N4CCNC4=O)c3)C2)cc1C (stereo not given)	-0.5	-4.2	-0.1	93.0*	2.0	1.9
Cc1noc(NS(=O)(=O)c2ccc(NC(=O)/C=C/c3ccc(Br)cc3)cc2)c1C	-2.9	-9.5	-0.1	91.3*	11.9	x
CCOc1cccc(C(=O)Nc2cccc(-c3nnc(-c4ccc(C)cc4)o3)c2)c1	19.8*	-54.9	0.0	x	18.0	0.4
O=C(Nc1ccsc1C(=O)O)c1cccc(Oc2ccccc2)c1	-4.2	-1.5	0.2	8.4	-12.0	6.2
COc1cc2c(cc1OC)C(C)N(C(=O)C1COc3ccccc3O1)CC2 (stereo not given)	0.3	10.4	0.1	-6.2	755.1*	-0.2
Cc1ccc(-c2ocnc2C(=O)Nc2ccccc2NC(=O)c2ccccn2)cc1	0.6	-4.9	0.0	x	-9.2	30.8
COc1ccc(OC)c(Nc2nc(N)c([N+](=O)[O-])c(N3CCOCC3)n2)c1	0.0	-4.9	-0.1	-25.0	2.8	-3.8
CSc1ccccc1NC(=O)CN(C)CC(=O)c1c(C)[nH]c2ccccc12	2.3	0.0	0.0	-1.1	3.9	13.1
Cc1cccc(N2C(N)=C(C#N)C(C#N)(C#N)C2c2ccccc2)c1 (stereo not given)	-0.1	0.0	-0.1	36.9	-6.5	-0.8
CCN(CCNC(=O)C1CCCN(S(=O)(=O)CC)C1)c1ccccc1 (stereo not given)	-0.1	6.5	0.1	98.6*	-14.3	1.4
CC(C)c1ccc(C2c3[nH]c4ccccc4c3C[C@H]3C(=O)N(c4ccccc4C(=O)N4CCC[C@@H]4C(=O)O)C(=O)N23)cc1 (stereo not given in full)	-0.1	-6.1	0.2	97.9*	2.9	8.3
O=C(O)c1cc(S(=O)(=O)N2CCN(C(c3ccccc3)c3ccccc3)CC2)ccc1Cl	0.6	4.3	0.2	86.7*	26.4	1.1
c1ccc(-c2cc(-c3nnco3)c3ccccc3n2)nc1	0.0	13.7	0.1	-2.2	-5.5	62.0*
CC(C)c1ccc(C2=C(O)c3ccccc3C(=O)C2=O)cc1	-0.8	-0.7	-7.4	54.7	-10.4	54.2*
CNc1nnc(-c2cccc(N(C)C)c2)s1	-0.8	-3.2	0.3	99.0*	9.8	-1.3
CN(C(=O)OC(C)(C)C)[C@H](Cc1ccccc1)C(=O)N[C@H]1CCCCNC1=O	x	x	-0.1	x	x	x
SMILES	Bfl-1 A1 inh	VLA-4 inh	Efflux pump inh	ALR H2O2 inh	Mot1-301 SUMO	AHR act
Cc1cccc(C(=O)NCCNc2nc3cc(C)c(C)cc3cc2C)c1	0.0	2.5	0.0	-0.6	-20.3	34.6
CCOC(=O)c1cc(C)nn1-c1nc(Cl)cc(OC)n1	1.1	7.7	0.1	2.6	8.7	-1.4
CCCOc1ccc(C(=O)c2nc3c(n2O)CCCC3)cc1	0.9	0.0	-0.1	-0.9	-23.0	2.8
O=[N+]([O-])c1ccc(N/N=C/c2cccc(O)c2O)cc1	-2.8	-18.8	0.0	6.4	317.4*	2.9
c1ccc(CNc2ccc3c(c2)ncn3C2CCCCC2)nc1	0.2	0.4	0.1	94.0*	134.8	5.8
CCOc1cccc(C(=O)Nc2nnc(-c3ccco3)s2)c1	-10.4	7.1	0.0	x	-11.0	48.2*
O=S(=O)(Nc1ccc(N2CCCCC2)cc1)c1ccccc1F	-0.1	-6.2	-0.1	99.1*	13.2	0.6
COc1ccc(NC(=O)CSc2nc(O)cc(=O)n2-c2ccc(OC)cc2)cc1	0.6	-1.9	0.0	98.6*	-12.0	-1.1
O=C(Nc1cc(Cl)ccc1Oc1ccccc1)c1ccccc1F	-0.5	10.3	0.0	0.1	229.1	65.0*
CCOC(=O)c1c(C)sc2c1N(C(C)=O)c1cc(Cl)ccc1S2	-0.3	-6.6	0.1	8.7	4.6	4.4
CN1c2cccc3cccc(c23)N(C)C1(C)C	-0.8	19.2	-0.1	87.4*	-16.4	11.7
CC(C)(C)C(=O)CNCC(=O)C(C)(C)C	0.1	2.6	-0.1	-5.5	-1.5	-0.8
NS(=O)(=O)c1ccc(N/N=C/c2cn(-c3ccccc3)nc2-c2ccccc2)c([N+](=O)[O-])c1	5.8*	-13.7	-0.2	-20.2	-23.3	-1.1
O=C1C2C3C=CC(C3)C2C(=O)N1CNc1ccc(O)cc1 (stereo not given)	-0.6	16.5	0.0	99.1*	-8.1	0.5
COc1ccc(C#Cc2c(-c3ccccc3)n(C)c3ccccc23)cc1	-0.5	5.6	-0.1	2.5	5.8	36.1
CCCCc1ccc(C2C(C#N)=C(N)SC(N)=C2C#N)s1	-0.3	-127.3	0.1	98.1*	-5.0	12.0
O=C(COC(=O)c1ccc2c(c1)OCCO2)Nc1cc(Cl)ccc1Cl	1.1	2.2	0.1	8.2	320.9*	0.7
COc1cccc(C2C(C(=O)OCc3ccccc3)=C(C)Nc3ncnn32)c1OC (stereo not given)	-1.3	7.1	-0.1	-5.5	9.3	5.7
Cc1ccc(NC(=O)C2C3C=CC(O3)C2C(=O)O)c(C)c1 (stereo not given)	-0.6	-5.8	-0.1	8.8	5.8	0.2
COc1ccc(-c2sc3cc4c(cc3c2-c2ccc3c(c2)OCCO3)OCO4)cc1	1.1	11.4	-0.2	-4.5	4.0	8.2
O=C(Cc1ccon1)c1ccc(O)cc1O	-1.6	28.7	0.0	-8.0	11.7	x
